Assay outcomes: PubChem BioAssay, National Center for Advancing Translational Sciences (NCATS)
TGFb SMAD3 inh = qHTS for Inhibitors of TGF-b; HepG2 CAGA-GFP TGF-b/SMAD3 reporter, GFP fluorescence, 18 h; TGF-beta stimulated, 500 pg/mL final; Potency, µM (highest dose often 46.1 µM), actives largely listed as inhibitors; 410,000 tested, 1.2% active; AID 588855, 2011; also: nearly all actives have a fitted effect of over 65% in size
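Inhibition was scored as loss of TGF-beta-induced (500 pg/mL final, 18 hours, 37 degrees C) GFP in HEPG2 cells carrying a CAGA-GFP reporter, in DMEM with 1% FBS. Well GFP was summed per cell; Activity was normalised to unstimulated and stimulated DMSO wells, then concentration-response fitting.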
DT40 TDP1 no CPT = qHTS for Inhibitors of human tyrosyl-DNA phosphodiesterase 1 (TDP1): qHTS in cells in absence of CPT | AID 686978, 2013 | DT40 Tdp1-/- hTDP1 cells, no CPT, ATP luminescence, 48 h | 420,000 tested, 15% active | Potency, µM (highest dose often 46.2 µM), actives largely listed as inhibitors; also: nearly all actives have a fitted effect of over 55% in size
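Chicken DT40 Tdp1-/- cells stably complemented with human TDP1 were seeded at 400 cells/well with DMSO in place of 20 nM camptothecin. After compound pinning, cells grew at least 48 hr at 37 °C; viability read by CellTiter-Glo luminescence.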
TDP1 cell CPT = qHTS for Inhibitors of human tyrosyl-DNA phosphodiesterase 1 (TDP1): qHTS in cells in presence of CPT | Potency, µM (doses to about 46.2 µM), hits mostly inhibitors | 420,000 tested, 12% active | AID 686979, 2013 | chicken DT40 Tdp1-/-;hTDP1 cells + 20 nM CPT, ATP luminescence, 48 h; also: nearly all actives have a fitted effect of over 55% in size
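Cell growth measured by CellTiter-Glo luminescence after a minimum 48 h, 37 C compound exposure with 20 nM CPT in Tdp1-knockout DT40 cells stably expressing hTDP1, seeded 400/well; qHTS titration format.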
TDP1 block = qHTS Assay for Inhibitors of Tyrosyl-DNA Phosphodiesterase (TDP1); Tyrosyl-DNA phosphodiesterase 1 (Homo sapiens), Q9NUW8; recombinant TDP1, AlphaScreen DNA substrate cleavage; Potency, µM (doses to about 130 µM), usual class: inhibitors; 350,000 tested, 0.28% active; AID 485290, 2010; also: nearly all actives have a fitted effect of over 40% in size
Target sequence (Q9NUW8 whole entry, looked up): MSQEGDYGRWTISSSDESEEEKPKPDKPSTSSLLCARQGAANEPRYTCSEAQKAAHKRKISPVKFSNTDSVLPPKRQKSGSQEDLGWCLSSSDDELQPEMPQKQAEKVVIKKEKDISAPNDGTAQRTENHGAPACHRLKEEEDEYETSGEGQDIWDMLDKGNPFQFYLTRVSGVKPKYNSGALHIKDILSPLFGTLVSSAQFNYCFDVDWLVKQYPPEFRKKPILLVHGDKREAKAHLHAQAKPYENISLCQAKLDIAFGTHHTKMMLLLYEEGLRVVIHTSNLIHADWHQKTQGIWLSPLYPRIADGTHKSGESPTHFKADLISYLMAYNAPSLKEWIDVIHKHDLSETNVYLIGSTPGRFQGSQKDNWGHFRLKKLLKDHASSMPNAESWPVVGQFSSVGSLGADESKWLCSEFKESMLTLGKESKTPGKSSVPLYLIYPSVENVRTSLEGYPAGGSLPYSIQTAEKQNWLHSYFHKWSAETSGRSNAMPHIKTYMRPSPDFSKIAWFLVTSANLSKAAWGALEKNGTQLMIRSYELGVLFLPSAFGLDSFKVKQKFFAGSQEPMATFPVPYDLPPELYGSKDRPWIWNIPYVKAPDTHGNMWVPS
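Tdp1 1 nM final; 15 min RT w/ cpd; substrate 15 nM, 5 min; beads 10 ug/ml, 10 min; AlphaScreen read. Neg ctrl: no enzyme.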
IL1B secr inh = qHTS for Inhibitors of Inflammasome Signaling: IL-1-beta AlphaLISA Primary Screen; THP-1 LPS/ATP IL-1B secretion, AlphaLISA, 16 h; stronger effect = lower value; activity change, % at 57.5 µM; 360,000 tested, 4.7% active; AID 743279, 2014; in the data active = activity change below about -50%; inconclusive = mostly about -30% to -49%
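Secreted IL-1B measured by AlphaLISA bead assay after 16 h compound exposure of THP-1 cells; compounds (final up to 57.5 uM) added 1 h before LPS (250 ng/mL) and ATP (1.25 mM) stimulation; lower signal means less secretion.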
HepG2 viability = qHTS for Inhibitors of TGF-b: Cytotox Counterscreen | HepG2 CAGA-GFP viability, ATP luminescence, 18 h | AID 588856, 2011 | Potency, µM (highest dose often 46.1 µM), usual class: cytotoxic | 410,000 tested, 0.76% active
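HepG2 CAGA-GFP cells (1000/well, DMEM with 1% FBS) received compound, then TGF-beta at 500 pg/mL final, and were incubated 18 hours at 37 degrees C. Viability was read by CellTiter-Glo luminescence. Media-only wells were set as complete cell-killing and DMSO as no toxicity.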
Numbers stand for hits; i = inactive; ? = inconclusive; nt = no result given; [ ] = remark or other dose. Rows were chosen to be rich in hits. Some 19% of all compounds tested hit in one or more screens of this group. Unless noted, calls follow the shape of the dose curve; as a rule, active = well fitted curve in the direction sought with a large enough effect; inconclusive = small, poorly fitted or top-dose-only effect, or another doubt; inactive = no such curve, though single readings can be large; an effect the other way counts as inactive or inconclusive.

SMILES | TGFb SMAD3 inh | DT40 TDP1 no CPT | TDP1 cell CPT | TDP1 block | IL1B secr inh | HepG2 viability
Cc1ccnc(NC(=S)NC(=O)c2ccco2)c1 | i | i | i | i | i | i
CCN(CC)C(=O)C(C)N(C#N)c1nc(Cl)nc(N(C)C)n1 (centres undefined) | i | i | i | i | -98 | i
CCOC(=O)c1c(NC(=O)COC(=O)c2cccnc2OCC)sc(C(=O)N(CC)CC)c1C | i | 18µM | ? | i | -60 | i
CC(C)(C)OC(=O)Nc1ccccc1-n1nnnc1C(C(=O)c1ccccc1)N1CCN(c2ccccn2)CC1 (centres undefined) | nt | ? | ? | nt | i | nt
Cc1ccnc(NC(=O)C2CCN(S(=O)(=O)c3ccc(Cl)c(C(F)(F)F)c3)CC2)c1 | i | ? | ? | i | i | i
COC(CNC(=O)c1ccc2c3c(onc13)-c1ccccc1C2=O)OC | 11.2µM | 3.26µM | 2.91µM | i | -96.8 | i
COC(=O)c1sccc1S(=O)(=O)N(CC(=O)NCc1ccc(C)cc1)c1ccc(C)c(C)c1 | i | i | ? | i | nt | i
CCc1ccccc1NC(=O)C1CCN(C2=NS(=O)(=O)C(c3ccc(C)c(C)c3)=C2C)CC1 | i | ? | ? | i | nt | i
COc1ccc2c(Sc3ccccc3)c(C(=O)NCc3ccc(OC(C)C)cc3)[nH]c2c1 | i | ? | ? | i | nt | i
C#CCNC(=O)C[C@@H]1C[C@@]2(C(=O)OC)CC(C)(C)CC=C2N(Cc2cccc3ccccc23)C1=O | nt | 18µM | 16µM | nt | i | nt
Cc1cc(C)c2[nH]c(=O)c(CN(Cc3cccs3)C(=S)NCc3ccco3)cc2c1 | i | 10µM | 13µM | i | i | i
COc1ccc(CNC(=O)C2CCCN2C)cc1OC (centres undefined) | i | i | i | i | i | i
CC(=O)Nc1ccc2sn(-c3ccccc3)c(=O)c2c1 | ? | 2.1µM | 2.1µM | nt | -102 | i
Cc1cccc(C)c1NC(=O)CSc1nc2ncccc2o1 | i | i | i | i | nt | i
Cc1nc([N+](=O)[O-])cn1CC(=O)c1ccc(Cl)cc1 | i | i | i | nt | i | i
CCN(CC)c1nc2c(c(=O)n(C)c(=O)n2C)n1CC(=O)c1ccccc1 | i | 23µM | ? | nt | i | i
CCN(Cc1ccccc1)C(c1ccccn1)c1nnnn1C1CCCCC1 (centres undefined) | ? | ? | ? | i | i | i
Cc1cc(C(F)(F)F)c(C#N)c(SCC(=O)Nc2nc3cc(Br)ccc3s2)n1 | i | i | i | i | -145.9 | i
COc1ccc(-n2c(SCc3nc(-c4ccc(Cl)cc4)no3)nnc2-c2ccncc2)cc1 | i | ? | ? | i | nt | i
Nc1c(-c2nc(-c3ccccc3Cl)no2)nnn1-c1ccccc1C(F)(F)F | i | i | i | i | nt | i
COc1ccc2c(c1)CCC/C2=N\Nc1nc(C(=O)NN)cs1 | i | ? | ? | nt | nt | i
CCOC(=O)c1c(C)n(-c2ccc(OC)cc2)c2ccc(O)c(CN(C)C)c12 | ? | 16µM | 26µM | nt | i | i
COc1ccc(C(C)(O)c2nc(-c3ccc(F)cc3OC)cs2)cc1 (centres undefined) | i | 10µM | 8.2µM | nt | i | i
Cc1ccc(C)c(NC(=O)C(=O)NCCc2csc3nc(-c4ccccc4C)nn23)c1 | i | 18µM | ? | i | nt | i
Cc1ccc(C)c2[nH]c(=O)c(CN(CC3CCCO3)C(=O)NC3CCCCC3)cc12 (centres undefined) | i | ? | 23µM | i | i | i
SMILES | TGFb SMAD3 inh | DT40 TDP1 no CPT | TDP1 cell CPT | TDP1 block | IL1B secr inh | HepG2 viability
CC(=O)N1CCc2c(sc3c2c(=O)n(Cc2ccccc2)c(=O)n3Cc2cccc(Cl)c2)C1 | i | ? | ? | i | nt | i
Cc1ccc(NC(=O)CCn2cccn2)cc1Cl | i | i | i | i | nt | i
COc1ccccc1CCNC(=O)c1ccc2c(c1)c(C)c(C)n2Cc1ccc(Cl)cc1 | i | 21µM | 23µM | i | nt | i
COc1ccccc1N1CCN(C(=O)CNC(=O)c2ccc(Cl)cc2Cl)CC1 | i | ? | ? | i | i | i
CCC1CCCCN1S(=O)(=O)c1ccc(N2CCCCS2(=O)=O)cc1 (centres undefined) | i | ? | ? | i | nt | i
Cc1nn(-c2nc(-c3ccco3)cc(C(F)(F)F)n2)c(C)c1Cl | i | i | i | i | i | i
C=C1c2ccccc2O[C@H](C(=O)OCC)[C@@H]1C1CCCCC1 (tested in a mixture with another compound) | nt | nt | nt | i | nt | nt
COc1cccc(C(=O)NC2CCCc3c2cnn3-c2ccc(C)c(C)c2)c1OC (centres undefined) | i | ? | ? | i | i | i
CCN(CC)CCCNC(=O)Cc1csc2nc(-c3ccc(Cl)cc3)cn12 | i | ? | ? | i | nt | i
Cc1ccc(S(=O)(=O)N2CCCCC2CCNC(=O)C(=O)NCc2ccco2)cc1 (centres undefined) | i | 7.3µM | 13µM | nt | i | i
c1cncc(CNc2ncnc3ccc(-c4cccnc4)cc23)c1 | i | 11.6µM | 0.0065µM | i | nt | i
O=C(CCCN1C(=O)/C(=C\c2ccccc2)SC1=S)Nc1ccc(C(=O)O)cc1 | i | i | i | i[0.0935 µM] | i | i
COCCNC(=O)/C(C#N)=C/c1c(N2CCCCCC2)nc2c(C)cccn2c1=O | i | 15µM | ? | nt | i | i
COCCn1c(SCC(=O)c2ccccc2)nc2cc(C(=O)NC3CCCC3)ccc2c1=O | i | i | i | i | nt | i
Cc1ccccc1OCC(O)CN (centres undefined) | i | i | i | i | i | i
COc1ccc(CCNC(=O)CN(c2ccc(C)cc2)S(=O)(=O)c2ccc(OC)cc2)cc1 | i | 23µM | ? | nt | nt | i
Cc1ccc2c(=O)cc(C(=O)Nc3nnc(CC(C)C)s3)oc2c1C | i | i | i | i | nt | i
COc1cccc2c1C(=N)c1c(O)c3c(c(O)c1C2=O)CC(O)(C(C)=O)CC3OC1CC(N)C(O)C(C)O1 (centres undefined) | 7.1µM | 0.18µM | 0.16µM | nt | -102 | i
COCCNC(=S)N1CCN(c2nc(-c3ccccc3)cs2)CC1 | ? | 18µM | ? | nt | i | i
COc1ccccc1CCC(=O)OCC(=O)Nc1ccc2[nH]c(=O)[nH]c2c1 | i | i | i | nt | i | i
COc1cccc(C(=O)Nc2cccc3ccccc23)c1 | i | ? | ? | nt | i | i
CC(C)CN(CCCNC(=O)c1cn(C)c2ccc(S(=O)(=O)N(C)C3CCCCC3)cc2c1=O)CC(C)C | i | i | i | i | nt | i
O=C1CCCC2=C1C(c1ccc(Cl)cc1)C1C(=O)c3ccccc3C1=N2 (centres undefined) | ? | ? | ? | i | -55 | i
O=C(/C=C/c1c(F)cccc1Cl)N1CCc2ccccc2C1 | i | ? | ? | nt | -63.1 | i
